Data taken from PubChem BioAssay AID743397 (Broad Institute, 2014).
Hit rate of the full screen: of about 340,000 compounds, about 330 (0.097%) were called active.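 The calls were made as follows: active = mean replicate inhibition of at least 30% and at least 1% of replicates passing that level; inconclusive = only one of the two criteria is met; inactive = neither criterion is met.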 Shown is part of a subset that was picked to be rich in actives.

test system: Voltage-dependent L-type calcium channel subunit alpha-1D (CaV1.3) ICDI/IQ interaction; assay: Disruptors of the CACNA1D IQ motif to Ca2+-dependent inactivation inhibitor domain association, primary screening, Förster resonance energy transfer in intact living cells, one concentration (AID 743397); details: HEK cells, CFP/YFP FRET ICDI-IQ, plate reader, 10 min; at 12.3 µM; hits give high values; percent FRET-ratio fall versus neutral wells;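 also: 0% = median of the neutral control wells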

inhibition, inactive:
COCc1cc(N2CCN(C(=O)OC(C)(C)C)C[C@@H]2C)ccc1N1CCN(Cc2ccccc2)[C@H](C)C1 -8.69%
CCc1ccc(C2=CC(=O)CC(C)(C)C2=O)cc1 -7.01%
O=C(Nc1cccc([N+](=O)[O-])c1)Nn1cnnc1 -5.3%
COc1cccc(NC(=O)N(C)C[C@@H]2OCc3cn(nn3)CCCC(=O)N([C@@H](C)CO)C[C@H]2C)c1 -4.88%
COc1ccccc1C(=O)N1O[C@]23C=C[C@]14C[C@@H](O)CC[C@]4(C)C2CC[C@]1(C)[C@@H]([C@H](C)/C=C/[C@H](C)C(C)C)CC[C@H]13 (some centres undefined) -9.42%
O=C(C(=O)N1CCC(CNS(=O)(=O)Cc2ccccc2)CC1)c1cc2ccccc2o1 -8.57%
CCN1C(=O)N[C@@H]2C[C@H](C(=O)N3CCCC3)[C@H](C)[C@H](c3ccccc3)C[C@@H]21 -3.87%
CCCCc1c(-c2ccc(Cl)cc2)ncn1CCc1ccccc1OC -10.1%
CCCCC[C@H](C)N1C[C@@H](COCc2ccccc2)Oc2cc(N3CC[C@@H](N(C)C)C3)ccc2S1(=O)=O -7.78%
COC(=O)[C@]12C[C@H](CC(=O)NCCCCc3ccccc3)C(=O)N(Cc3ccc4c(c3)OCO4)C1=C[C@H](C(C)(C)C)O[C@@H]2C -10.1%
COc1ccc(-c2cc(NC=O)c3ncc(-c4cc(OC)c(OC)c(OC)c4)n3c2)c(OC)c1 -3.57%
O=S1(=O)c2c(cccc2N2CCCCC2)O[C@H](COCc2ccccc2)CN1C1CC1 -6.9%
CCCCNc1cccc2c1S(=O)(=O)N[C@@H](C)CO2 -5.83%
C[C@H]1CN([C@@H](C)CO)C(=O)CCCn2nncc2CO[C@@H]1CN(C)C(=O)Nc1ccc(N2CCN(C)CC2)cc1 -5.58%
CC(=O)N1C[C@@H](CO)[C@@H](N(C)C(=O)C(C)(C)C)C[C@H]1c1ccccc1Br -3.95%
COC(=O)c1cc2c(c3c4ccccc4n(S(=O)(=O)c4cccc(C)c4)c13)C(=O)N(Cc1ccccc1)C2 -4.46%
c1ccc(-c2ccc(OCCN3CCOCC3)cc2)cc1 -9.07%
COC(=O)C1=C(C(=O)OC)C2C=C(C(C)C)C1C(=O)C2(C)O (centres undefined) -3.68%
COC(=O)C1=C(C)N(Cc2ccccc2C(F)(F)F)C(=NCC2CC2)NC1c1cccc(Cl)c1 (centres undefined) -11.5%
O=C(NNC(=O)c1ccc(Cl)nc1)c1ccc(Br)cc1 -6.15%
Cc1cc(NCCc2c[nH]c3ccccc23)ccc1Oc1cccnc1 -8.52%
COC(=O)C1=C(C)N(Cc2ccc(C(F)(F)F)cc2)C(=NCc2ccccc2)NC1c1ccccc1C(F)(F)F (centres undefined) -9.62%
O=S1(=O)c2ccc(Br)cc2-n2nncc2CN1Cc1cccc(Cl)c1 -9.71%
CNC(=S)NNC(=O)c1ccc(N(C)C)cc1 -4.61%
Nc1[nH]c(C(=O)c2ccccc2)c(-c2ccc(Cl)cc2Cl)c1C(=O)c1ccccc1 -17.7%
COc1ccc(NC(=O)N(C)C[C@@H]2OCCCC[C@@H](C)Oc3ccc(NC(=O)NC4CCCCC4)cc3C(=O)N([C@H](C)CO)C[C@@H]2C)cc1 -5.46%
CC(=O)c1ccc(-c2cnc3c(NC=O)cc(-c4cccc(NS(C)(=O)=O)c4)cn23)cc1 -5.47%
O=S(=O)(c1cccs1)N1CCCc2nc(-c3ccc(Br)cc3)ccc21 -8.65%
COc1ccc(-c2ccc3c(n2)CCCN3S(=O)(=O)c2ccc(C)cc2)cc1 -4.73%
C[C@@H]1ON(C)[C@H]2C[C@H]3c4cc(N5CCOCC5)ccc4CCN3C[C@@H]12 -4.48%
Nc1ncnc2c1ncn2[C@@H]1O[C@H](C(=O)N[C@@H](CCc2ccccc2)C(=O)N2CCCN(Cc3cccs3)CC2)[C@@H](O)[C@H]1O -9.97%
CCCN(CCC)CCNC(=O)c1cc2c(C)nc3ccccc3c2o1 -3.91%
Cc1ccccc1C(=O)N[C@H](C(=O)N1CCC[C@H]1C(=O)NCc1ccccc1)C(C)C -3.3%
O=C(NS(=O)(=O)c1cccs1)[C@H]1O[C@@H](n2ccc(=O)[nH]c2=O)[C@H](O)[C@@H]1O -3.64%
Cc1cc(N2CCN(C(=O)OC(C)(C)C)C[C@H]2C)ccc1N1CCN(Cc2ccccc2)[C@H](C)C1 -7.25%
COc1ccc(SSc2ccc(OC)cc2C(=O)O)c(C(=O)O)c1 -2.9%
C=CC1=CCN(S(=O)(=O)C(C)(C)C)[C@@H]1CCO -4.63%
CC(=O)Nc1cccc(-c2cc(NC=O)c3ncc(-c4ccc(F)c(Cl)c4)n3c2)c1 -10.8%
CCOC(=O)c1oc2c(CN3CCN(C)CC3)c(O)ccc2c(=O)c1-c1ccc(Br)cc1 -4.95%
COC(=O)C1=C(C)N(Cc2ccccc2C(F)(F)F)C(=NCc2ccc(OC)cc2)NC1c1cccc(C(F)(F)F)c1 (centres undefined) -9.27%
CCN1CCN(CC(=O)Nc2sc3c(c2C#N)CCC3)CC1 -6.79%
CCCCc1c(-c2ccc(Br)cc2)ncn1CCc1ccccc1OC -9.97%
COc1cccc(-c2cc(CNC(=O)[C@@H](Cc3ccccc3)NC(=O)[C@H]3O[C@@H](n4cnc(C(N)=O)n4)[C@H](O)[C@@H]3O)no2)c1 -2.93%
COc1ccc(CCn2c(=N)c(C(=O)NCC3CCCO3)cc3c(=O)n4cccc(C)c4nc32)cc1OC (centres undefined) -7.32%
N#Cc1ccc(OCCCN2CCC(C(O)(c3ccccc3)c3ccccc3)CC2)c(F)c1 -9.35%
COC(=O)N1Cc2ccnnc2CC1c1ccccc1Br (centres undefined) -4.44%
COC(=O)[C@]12C[C@H](CC(=O)NCc3cccc(C(F)(F)F)c3)C(=O)N(Cc3ccc4c(c3)OCO4)C1=C[C@H](COCc1ccccc1)O[C@@H]2C -9.09%
COC(=O)C1=C(C)N(Cc2ccc(C(F)(F)F)cc2)C(=NCc2ccc(C(F)(F)F)cc2)NC1c1cccc(Cl)c1 (centres undefined) -9.62%
CCCCOCC1CN(CCCC)S(=O)(=O)c2c(Oc3ccc(F)cc3)cccc2O1 (centres undefined) -7.83%
CN(C)CCOc1ccc(Cl)cc1C(C)(C)C 3.19%
CCc1c(-c2ccccc2OC)ncn1CCc1ccccc1OC -9.61%
N#Cc1cccc(C(=O)NCC2CCN(C(=O)C(=O)c3cc4ccccc4o3)CC2)c1 -8.07%
COCc1[nH]nc2c1C(c1ccccc1)N(c1ccccc1)C2=O (centres undefined) -4.04%
Fc1ccc(-c2ccc(NCCN3CCOCC3)nn2)cc1 -2.08%
O=C(C(=O)N1CCC(CNC(=O)c2cccnc2Cl)CC1)c1cccs1 -10.2%
COC(=O)c1c(-c2ccc(OC)cc2)c2c(c3c4cc(OC)ccc4n(S(=O)(=O)c4ccc(F)cc4)c13)C(=O)N(C)C2 -5.34%
COc1ccc(C2=CN(Cc3ccccc3)C(c3ccc(OC)cc3)CC2=O)cc1 (centres undefined) -3.32%
CC(=O)C1=C(C)N(Cc2ccc(Cl)cc2)C(=S)NC1c1ccc(F)cc1 (centres undefined) -2.53%
CCS(=O)(=O)c1ccc(O)c(NC(=O)COc2ccc(Cl)cc2)c1 -1.51%
COc1ccc(C2C(C#N)=C(N)N(c3ncn[nH]3)C3=C2C(=O)CCC3)cc1 (centres undefined) -4.27%
O=C1Nc2ccccc2C1=NN=Cc1ccco1 -4.56%
Cc1ccc(C)c(CN2CCC(CNC(=O)C3CCCN(c4ncnc5c4nc4n5CCCCC4)C3)CC2)c1 (centres undefined) -13.7%
Cc1ccc(N)cc1CN1CCN(c2ncc(Cc3ccccc3)cn2)CC1 -2.7%
COCCNC(=S)N(C)[C@H]1C[C@H]2c3[nH]c4ccccc4c3CCN2C[C@H]1[C@H](C)O -5.06%
COc1ccccc1-c1ccc([C@@H]2C[C@H]3[C@H](CON3C)CN2S(=O)(=O)c2cc(Cl)cc(Cl)c2)cc1 -4.02%
O=S1(=O)c2c(cccc2N2CCCC2)O[C@H](COCc2ccccc2)CN1C1CC1 -7.56%
N#Cc1c(N)sc2c1CCN(C(=O)OCc1ccccc1)C2 -7.05%
CC1CCCN(c2cccc3c2S(=O)(=O)N(Cc2ccc(F)cc2)[C@@H](C)[C@H](c2ccccc2)O3)C1 (some centres undefined) -4.9%
COc1ccc(C2CC(c3cccs3)=NN2C(=O)CSc2nnc(N)s2)cc1OC (centres undefined) -6.31%
O=C(NCc1ccccc1)[C@@H]1CCCN1C(=O)[C@H]1CCCN1C(=O)c1cccc(Cl)c1 -3.24%

inhibition, active:
CCOC(=O)c1oc2c(CN3CCN(CCO)CC3)c(O)c(CC)cc2c(=O)c1-c1nc2ccccc2s1 37%
COc1ccc(C2C3=C(CCCC3=O)N(CC(=O)O)C3=C2C(=O)CCC3)cc1 111%
Cc1nc2ccccc2c2oc(C(=O)NCCCN3CCC(C)CC3)cc12 61.5%
CCCCN(CCCC)CC(O)Cn1c2ccccc2c(=O)c2ccccc21 (centres undefined) 107%
